Sampled rows, rich in hits. Any-hit rate of the full collection: about 8.8%.
IL1B secr inh: blocks inflammasome-driven IL-1 beta release; hit rate 4.7% among 360,000; THP-1 LPS/ATP IL-1B secretion, AlphaLISA, 16 h; active compounds read low; activity change, % at 57.5 µM; in the data active means activity change below about -50%; inconclusive means mostly about -30% to -49%
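Secreted IL-1B measured by AlphaLISA bead assay after 16 h compound exposure of THP-1 cells; compounds (final up to 57.5 uM) added 1 h before LPS (250 ng/mL) and ATP (1.25 mM) stimulation; lower signal means less secretion.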
HT1080 IDH1KD tx: toxicity to HT-1080 IDH1 knockdown cells (counter line); HT-1080 IDH1 knockdown viability, ATP luminescence, 48 h; Potency, µM (series often up to 46.1 µM), inactives show at the top dose activity, negative = toxicity, most hits filed as cytotoxic; hit rate 2% among 360,000; AID 686971;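 further: potency means the concentration at half of the fitted maximal effect; 0% = DMSO wells and -100% = cell-free medium wells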
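HT-1080-IDH1KD cells (IDH1 knocked down), 750/well in RPMI with 5% FBS, treated with compound 48 h at 37 degrees C. Viability by CellTiter-Glo luminescence, normalised to DMSO and no-cell wells; concentration-response curves classed.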
KB-3-1 tox: kills parental KB-3-1 adenocarcinoma cells | KB-3-1 viability, CellTiter-Glo ATP luminescence, 72 h | Potency, µM (series often up to 46.1 µM), usual class: cytotoxic | hit rate 1.4% among 400,000 | AID 1347075; further: potency means the concentration at half of the fitted maximal effect; nearly all actives have a fitted effect of over 60% in size
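Cells are dispensed, compounds pinned in, plates held at 37 °C for 72 h, then CellTiter-Glo is added and luminescence read after 10 minutes. Cell line: parental KB-3-1 in phenol-red-free DMEM, 10% FBS.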
KB-V1 cytotox: kills drug-selected multidrug resistant KB-V1 cells; Potency, µM (doses to about 46.1 µM), most hits filed as cytotoxic; KB-V1 MDR cells viability, CellTiter-Glo, 72 h; hit rate 3.4% among 400,000; further: potency means the concentration at half of the fitted maximal effect; nearly all actives have a fitted effect of over 60% in size
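Compound-treated KB-V1 multidrug-resistant cells, 72 h, 37 degrees C; viability by CellTiter-Glo. Fitted qHTS curves give the values.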
HT1080NT lethal: kills 2HG-producing HT-1080-NT fibrosarcoma cells; Potency, µM (top dose mostly 46.1 µM), for the others: at the highest dose activity, negative = less viability, most hits filed as cytotoxic; HT-1080-NT fibrosarcoma viability, CellTiter-Glo ATP luminescence, 48 h; hit rate 1.6% among 360,000;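 further: NT is the 2HG producing partner of a matched IDH1 knockdown line; potency means the concentration at half of the fitted maximal effect; 0% = DMSO-treated cells and -100% = media-only wells without cells; nearly all actives have a fitted effect of over 55% in size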
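Viability by CellTiter-Glo luminescence after 48 h compound exposure at 37C of HT-1080-NT cells (750/well, RPMI, 5% FBS). % activity scaled between DMSO wells and medium-only wells, then curve-fitted and categorized by curve class.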
The depositor's hits bear a star; i = inactive; ? = inconclusive; . = not tested or not shown. Unless noted, the call rests on the fitted dose curve; in most records, active means well fitted curve in the direction sought with a large enough effect; inconclusive means small, poorly fitted or top-dose-only effect, or another doubt; inactive means no such curve, though single readings can be large; an effect the other way counts as inactive or inconclusive. Unless noted, on the % scale 0 is the no-effect control and ±100 the full control effect.

SMILES	IL1B secr inh	HT1080 IDH1KD tx	KB-3-1 tox	KB-V1 cytotox	HT1080NT lethal
O=C(Nc1ccon1)c1cccc(S(=O)(=O)N2CCCCC2)c1	32.5	-3.8%	?	i	-8.1%
COc1ccc2sc(N(CCCN(C)C)C(=O)c3ccc(S(=O)(=O)N4CCc5ccccc5C4)cc3)nc2c1	-118.3*	?	?	23.1µM*	?
COc1cccc(-c2cc(C(=O)Nc3ccc4c(c3)OCO4)no2)c1	-13.4	-12.0%	i	?	-8.6%
Cc1ccc(SC[C@H](Cc2ccccc2)N2CCN(CC(C)C)CCC2=O)cc1	-22.6	7.9%	i	i	6.6%
COc1ccc(-c2cnc3c(NC=O)cc(-c4ccc(S(C)(=O)=O)cc4)cn23)cc1OC	-19.4	?	?	i	?
O=C(Nc1nnc(SCC(=O)N2CCCCC2)s1)c1cccs1	7.4	-12.7%	i	20.6µM*	1.4%
O=C(Nc1ccc2c(c1)OCCO2)c1cc(-c2ccccc2)nc2ccccc12	-19.2	-25.4%	i	i	-17.4%
CCn1c(=O)c(C(=O)NNS(=O)(=O)c2ccc(Cl)cc2)c(O)c2ccccc21	-12.7	0.7%	i	14.6µM*	-1.3%
C=C(C)C1CC=C(C)/C(=N/NC(=O)COc2ccc(C)cc2)C1 (stereo not given)	1.0	-1.7%	i	i	11.0%
O=C(Nc1nc(-c2ccc(Cl)cc2)cs1)NC1CCCCC1	0.0	?	?	13µM*	-25.3%
COc1ccc(OCC(O)CN2CCN(Cc3ccc4c(c3)OCO4)CC2)cc1 (stereo not given)	0.0	0.5%	i	?	-2.5%
CCOc1ccc(CCNC(=O)c2cccc(-n3cnnn3)c2)cc1OCC	31.6	7.6%	i	18.4µM*	5.2%
CC(C)CCNc1ncnc2c1nnn2Cc1ccccc1Cl	-11.3	3.4%	i	13µM*	3.3%
Cn1c(CCNC(=O)c2ccco2)nc2cc(NC(=O)c3ccccc3)ccc21	41.4	-4.5%	i	i	-13.9%
O=C(/C=C/c1ccc(F)cc1)NC(=S)NC1CCCCC1	-2.0	1.3%	?	i	0.2%
CCCCOCCCNC(=O)C[C@@H]1C[C@@]2(C(=O)OCC)CCC=C2N(Cc2cccc3ccccc23)C1=O	-67.4*	?	i	i	?
CC1(C)C(C=C(Cl)Cl)C1C(=O)Nc1ccc([N+](=O)[O-])cc1 (stereo not given)	-99.3*	?	?	?	23.1µM*
COc1ccc(CN(C(=O)Cc2c[nH]c3ccccc23)C(C(=O)NC2CCCCC2)c2ccc(C)o2)cc1 (stereo not given)	-58.9*	?	?	?	-13.4%
CCOc1ccccc1N(C)C(=O)NCc1noc2ccccc12	.	.	i	i	.
Cc1cccc(C)c1NC(=O)c1cc(S(=O)(=O)N2CCC3(CC2)OCCO3)ccc1F	0.6	3.1%	i	?	0.4%
C=CCOc1ccc(/C=C2/C(=O)ON=C2C)cc1OC	-97.1*	-9.2%	i	i	?
CC(C)C[C@H]1CN(CCCC[C@H]2CNC(=O)C(=O)N2CC2CCCCC2)C(=O)C(=O)N1Cc1ccccc1	-72.4*	9.8%	i	i	6.3%
Cc1ccc(C)c(NC(=O)C2(C)CC3c4ccccc4C2c2ccccc23)c1 (stereo not given)	36.7	-2.9%	i	i	2.2%
COc1ccc(C(CC(=O)c2ccc(O)cc2)S(=O)(=O)c2ccc(C)cc2)cc1 (stereo not given)	-50.8*	?	i	?	?
COc1ccc(S(=O)(=O)N2CCN(Cc3ccccc3)CC2)cc1	-5.5	6.1%	i	i	5.7%
SMILES	IL1B secr inh	HT1080 IDH1KD tx	KB-3-1 tox	KB-V1 cytotox	HT1080NT lethal
CCOCCCn1c(=N)c(S(=O)(=O)c2ccc(Cl)cc2)cc2c(=O)n3cccc(C)c3nc21	.	.	i	?	.
COc1cccc(N(CC(=O)NC2CCCCC2)C(=O)c2snc(C(N)=O)c2N)c1	-60.9*	-3.0%	i	?	1.9%
Cc1cccc2nc(-c3cccnc3)c(Nc3ccccc3)n12	?	-7.4%	?	18.4µM*	-5.1%
CC(C)Cn1c(/C=N/Nc2nc3ccccc3[nH]2)nc2ccccc21	62.3	?	16.4µM*	?	?
COc1cc(/C=N/N2C(=O)C3C4c5ccccc5C(c5ccccc54)C3C2=O)ccc1O (stereo not given)	-7.0	-9.8%	i	10.3µM*	-2.7%
CC1CCc2c(sc3ncnc(SCC(=O)N(C)C4CCS(=O)(=O)C4)c23)C1 (stereo not given)	-15.9	-1.4%	i	i	0.0%
Cc1ccccc1OCC(=O)Nc1ccncc1	10.1	-5.7%	i	i	-2.4%
COc1ccc(-c2cc(NC=O)c3ncc(-c4cccc(C(=O)NCCN(C)C)c4)n3c2)cc1	?	?	i	i	?
Cc1cnc(CN2CCc3c([nH]c4ccccc34)C2C2CCCCC2)[nH]1 (stereo not given)	-78.5*	?	i	i	-13.9%
CC(C)(C)c1ccc(S(=O)(=O)Nc2ccc(C(O)(C(F)(F)F)C(F)(F)F)cc2)cc1	-17.4	20.6µM*	i	?	18.4µM*
CC(C)N1CCN(C(=O)c2ccc(NC(=O)c3ccc(Br)o3)cc2)CC1	-8.3	12.9%	i	?	?
COc1ccc(-c2cc(NC=O)c3ncc(-c4cccc(OC)c4)n3c2)cc1	89.2	9.2µM*	6.51µM*	7.31µM*	?
CCc1ccccc1NC(=O)c1cn(C)c(=O)c2ccccc12	.	.	i	?	.
COc1ccc(NC(=S)N(CCN(C)C)C(C)c2ccco2)cc1Cl (stereo not given)	-1.2	11.6%	i	23.1µM*	-3.7%
CCC(C)Sc1cccc(-c2nc3cnccn3c2NC2CCCCC2)c1 (stereo not given)	0.0	?	?	?	?
CC1=Nc2ccccc2N=C(NC(=O)c2ccccc2)C1c1ccc(Cl)cc1 (stereo not given)	-58.2*	-12.1%	?	i	-24.4%
COc1ccc(CCNC(=O)CN(c2ccccc2OC)S(=O)(=O)c2ccc(C)cc2)cc1	-51.2*	-11.4%	?	i	-13.3%
Cc1ccc(NC(=O)C2CCCN2S(=O)(=O)c2ccc3c(c2)n(C)c(=O)c(=O)n3C)cc1C (stereo not given)	6.2	3.3%	i	i	-0.4%
O=S(=O)(c1ccc2ccccc2c1)N1CCN(C(=S)Nc2ccc(F)c(Cl)c2)CC1	-69.0*	?	?	i	-21.7%
Cc1ncc([N+](=O)[O-])n1CCOC(=O)NC(NCc1ccccc1Cl)C(Cl)(Cl)Cl (stereo not given)	-29.1	-4.5%	?	7.31µM*	-1.4%
Clc1ccc2c(c1)C(N1CCNCC1)Cc1ccccc1S2 (stereo not given)	-100.1*	18.4µM*	?	20.6µM*	?
NN1C(=O)NC(c2ccccc2)(c2ccccc2)C1=O	-0.2	-1.1%	i	i	-1.6%
COc1cccc(N2CCN(C(=O)c3c(C)oc4ncnc(N5CCCCC5)c34)CC2)c1	.	.	i	i	.
CCc1cccc(C)c1NC(=O)c1cc(C)nc2c1c(C)nn2-c1cccc(Cl)c1C	.	.	i	i	.

Source: PubChem
